Bioassay records as filed in PubChem.
TDP43 rescue: qHTS of TDP-43 Inhibitors. 410,000 compounds, 1.8% hits. Potency, µM (titrated, usually from 46.1 µM), actives largely listed as activators. TDP-43 expressing yeast growth rescue, BacTiter-Glo, 24 h; note: nearly all actives have a fitted effect of over 50% in size
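Cell-based yeast growth screen: TDP-43 expression induced in galactose, inoculum OD600=0.02 after raffinose pregrowth to mid-log. Read-out BacTiter-Glo luminescence at 24 hr, 30 deg C; inhibition of toxicity seen as signal increase.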
Abeta yeast res: qHTS for compounds that reverse cellular toxicity of Amyloid beta (A-beta) peptide in yeast: Primary Screen | yeast expressing A-beta42, growth rescue, OD600, 48 h; response scale: 0% DMSO, 100% iron-clioquinol control | Potency, µM (series often up to 46.1 µM), actives largely listed as activators | 410,000 compounds, 0.063% hits; note: nearly all actives have a fitted effect of over 55% in size
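Yeast A-beta toxicity model in growth medium with pinned compounds, 48 h at 30 C; growth read as absorbance at 600 nm. Normalized to FeCl3/clioquinol equimolar mix (positive) and DMSO (negative).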
aSyn rescue: qHTS of alpha-syn Inhibitors | AID 652106, 2013 | 370,000 compounds, 0.14% hits | Yeast expressing alpha-synuclein, growth rescue, BacTiter-Glo, 24 h | Potency, µM (doses to about 46.1 µM), hits mostly activators; note: nearly all actives have a fitted effect of over 65% in size
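Readout is rescue of growth in alpha-synuclein-expressing yeast, so inhibitors of toxicity appear as activators. Growth after 24 hr at 30 deg C in galactose medium is quantified by luminescence.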
PTAP TSG101 blk: qHTS Assay for Iinhibitors of HIV-1 Budding by Blocking the Interaction of PTAP/TSG101; Tumor susceptibility gene 101 protein (Homo sapiens), Q99816; Fluorescence polarization, FITC-PTAP peptide / Tsg101 binding; Potency, µM (series often up to 115 µM), hits mostly inhibitors; 340,000 tested, under 10 active; active = well fitted inhibition curve with a large enough effect in the main read-out, with a control signal flat, not every such curve was filed as active; inconclusive = small, poorly fitted or top-dose-only effect, or effect the other way, or a change in a side signal; inactive = no such curve, though single readings can be large or run the other way
Target sequence (Q99816 whole entry, looked up): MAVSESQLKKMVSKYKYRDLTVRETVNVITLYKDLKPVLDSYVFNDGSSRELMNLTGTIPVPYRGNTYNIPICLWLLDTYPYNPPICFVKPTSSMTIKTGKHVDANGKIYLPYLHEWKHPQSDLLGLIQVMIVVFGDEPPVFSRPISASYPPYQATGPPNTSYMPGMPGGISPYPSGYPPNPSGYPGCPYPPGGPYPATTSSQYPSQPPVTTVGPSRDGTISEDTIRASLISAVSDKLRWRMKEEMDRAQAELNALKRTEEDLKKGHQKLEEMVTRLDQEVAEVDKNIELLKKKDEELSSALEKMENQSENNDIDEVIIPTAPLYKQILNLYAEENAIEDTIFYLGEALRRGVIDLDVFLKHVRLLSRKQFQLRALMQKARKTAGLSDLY
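Tsg101 binding domain (10 uM final) was mixed with compound and a FITC-labeled PTAP peptide (50 nM final) in HEPES pH 7.5 buffer with NaCl, Tween 20, EDTA and TCEP; fluorescence polarization was read after 20 min at r.t.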
FUS suppressor: qHTS for Suppressors of FUS Proteinopathy: Primary screen using FUS-linked yeast assay; AID 1347120, 2019; 390,000 compounds, 0.24% hits; Potency, µM (top dose mostly 76.6 µM), most hits filed as activators; S. cerevisiae FUS-expressing, growth rescue, OD600, 24 h; note: nearly all actives have a fitted effect of over 55% in size
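Cultures pregrown in 2.5% raffinose medium are shifted to minimal medium containing 2% galactose to express toxic FUS. Compounds are tested at several concentrations. After 24hr at 30C, growth is quantified at 600 nm absorbance.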
Each line names hits and unclear results; the compound was inactive in the other large screens. Shown are actives, neighbours in structure and some others; about 2.1% of the full set was active somewhere. Unless noted, calls come from the whole dose curve; as a rule, active = well fitted curve in the direction sought with a large enough effect; inconclusive = small, poorly fitted or top-dose-only effect, or another doubt; inactive = no such curve, though single readings can be large; an effect the other way counts as inactive or inconclusive.

O=C(CSc1nc2scc(-c3ccco3)c2c(=O)n1-c1ccccc1)N1CCOCC1	none
COc1ccc(N2CCN(C(=O)c3cnn(-c4ccc(OC)cc4)c3C3CCN(C(=O)OC(C)(C)C)CC3)CC2)cc1	none (no result: aSyn rescue, PTAP TSG101 blk)
C(=C\c1nc(-c2cccnc2)no1)/c1ccccc1	TDP43 rescue 2.24µM
C(=C\c1ccnc2ccccc12)/c1cccnc1	none (no result: TDP43 rescue, Abeta yeast res, PTAP TSG101 blk, FUS suppressor)
C[C@@H]1CC[C@]2(C(=O)O[C@@H]3O[C@H](CO)[C@@H](O)[C@H](O)[C@H]3O)CC[C@]3(C)C(=CCC4[C@@]5(C)C[C@@H](O)[C@H](O)[C@@](C)(C(=O)O[C@@H]6[C@H](O)C[C@@]7(C)C(CC[C@]8(C)C7CC=C7[C@H]9[C@](C(=O)O[C@@H]%10O[C@H](CO)[C@@H](O)[C@H](O)[C@H]%10O)(CC[C@@H](C)[C@@]9(C)O)CC[C@]78C)[C@@]6(CO)C(=O)O)C5CC[C@]43C)[C@@H]2[C@]1(C)O (some centres undefined)	FUS suppressor 12.6µM
CCCn1c(N2CCC(Cc3ccccc3)CC2)nc2c1c(=O)[nH]c(=O)n2C	TDP43 rescue 22µM
S=c1[nH]c(=S)c2[nH]cnc2[nH]1	none (no result: TDP43 rescue, Abeta yeast res, PTAP TSG101 blk, FUS suppressor)
O=C1CCCc2cc(S(=O)(=O)N3CCCC(C(=O)NCc4ccc(Cl)cc4)C3)ccc2N1 (centres undefined)	none (no result: PTAP TSG101 blk)
CCOc1ccccc1C(=O)Nc1cccc(-c2ccc(N3CCOCC3)nn2)c1	TDP43 rescue 16µM, Abeta yeast res inconclusive
Cc1ccc(S(=O)(=O)NCCNc2ccc([N+](=O)[O-])cc2C(F)(F)F)cc1	TDP43 rescue 22.4µM, aSyn rescue inconclusive
C(=C\c1nc2ccccc2o1)/c1ccc2c(c1)OCO2	none (no result: TDP43 rescue, Abeta yeast res, PTAP TSG101 blk, FUS suppressor)
COc1ccc(OC)c(CNc2ccc([N+](=O)[O-])cc2C)c1	TDP43 rescue inconclusive
COc1cc(-c2nc(C(N)=O)c3c(n2)n(-c2cccc(C)c2)c(=O)n3C)cc(OC)c1OC	none (no result: PTAP TSG101 blk)
COc1ccc(NC(=O)C2(C)CCN2CCOc2ccccc2)cc1OC (centres undefined)	none (no result: PTAP TSG101 blk)
CCC(=O)Nc1nc(-c2ccccc2)ns1	TDP43 rescue 8.91µM (no result: aSyn rescue)
CC1CCN(S(=O)(=O)c2ccc(C(=O)Nc3nnc(C4CC4)o3)cc2)CC1	TDP43 rescue inconclusive, Abeta yeast res 12.6µM, aSyn rescue 17.8µM, FUS suppressor inconclusive
O=S(=O)(c1cccc2nonc12)N1CCN(c2ccccc2F)CC1	none
N#Cc1ccc(NC2c3ccccc3CC2O)cc1 (centres undefined)	none (no result: FUS suppressor)
O=C(Nc1ccc(Cl)c(C(F)(F)F)c1)C1Cc2c(-c3ccccc3)ccnc2O1 (centres undefined)	TDP43 rescue 32µM, aSyn rescue inconclusive (no result: PTAP TSG101 blk)
COc1ccc(S(=O)(=O)n2nc(-c3ccco3)nc2NCc2ccc(N(C)C)cc2)cc1	FUS suppressor 32µM (no result: aSyn rescue, PTAP TSG101 blk)
CCOC(=O)[C@@H]1[C@H]2COc3ccc(Br)cc3[C@@H]2N2C(=O)N(c3ccc(C)cc3)C(=O)[C@]12C	FUS suppressor inconclusive
O=C(NC(=S)Nc1ccc(N2CCCCC2)c(Cl)c1)c1cccs1	TDP43 rescue 35µM (no result: FUS suppressor)
COc1ccc(-n2c(SCC(=O)O)nc3sc4c(c3c2=O)CCC4)cc1	none
OC1(C(F)(F)F)CC(c2ccc3ccccc3c2)=NO1 (centres undefined)	TDP43 rescue 3.16µM
ON=C(CCc1ccccc1)c1ccccc1	TDP43 rescue 15.8µM
COc1ccc(CCNC(=O)CCc2c(C)c3cc4c(C)c(C)oc4cc3oc2=O)cc1	none (no result: aSyn rescue, PTAP TSG101 blk)
COc1ccc(C(=O)C(=O)N2CCC(Cc3ccccc3)CC2)cc1OC	TDP43 rescue 11.2µM (no result: PTAP TSG101 blk)
COc1ccc(C(=O)c2oc3ccc(OC)cc3c2N)cc1	TDP43 rescue 11µM
O=c1cc(CNc2cc(C(F)(F)F)cc(C(F)(F)F)c2)nc2sccn12	TDP43 rescue 18µM (no result: FUS suppressor)
c1ccc(-c2nc(-c3ccncc3)no2)cc1	none
CCC(C(=O)Nc1ccccc1N1CCCC1)c1ccccc1Cl (centres undefined)	none (no result: TDP43 rescue, Abeta yeast res, aSyn rescue, PTAP TSG101 blk)
CC(=O)Nc1nc(-c2ccc(Cl)cc2)ns1	TDP43 rescue 12.6µM (no result: FUS suppressor)
CCCCCCCCN1C(=O)N2Cc3ccccc3C2CS1(=O)=O (centres undefined)	none (no result: TDP43 rescue, Abeta yeast res, aSyn rescue, PTAP TSG101 blk)
Cc1ccc2[nH]c(CSc3nnc(NC(=O)COc4ccc(F)cc4)s3)cc(=O)c2c1	none (no result: aSyn rescue, PTAP TSG101 blk)
COc1ccccc1CN(C)CC(=O)Nc1cccc(S(=O)(=O)N2CCCCC2)c1	TDP43 rescue 3.2µM
COc1ccc(Cl)cc1-c1cc(C(=O)NCc2cccs2)[nH]n1	TDP43 rescue 11µM (no result: PTAP TSG101 blk)
O=C(Nc1ccc(F)c(Cl)c1)C1Cc2c(-c3ccc4c(c3)OCO4)ccnc2O1 (centres undefined)	none (no result: PTAP TSG101 blk)
COc1ccccc1NC(=O)CCNS(=O)(=O)c1ccc2c(c1)CCCC(=O)N2	none (no result: PTAP TSG101 blk)
COc1ccccc1N1CCN(S(=O)(=O)CCNC(=O)COc2ccc(C(C)C)cc2)CC1	TDP43 rescue 15.8µM, Abeta yeast res inconclusive, FUS suppressor inconclusive (no result: aSyn rescue, PTAP TSG101 blk)
O=C(Nc1ccc(Cl)cc1)C1Cc2c(-c3ccccc3)ccnc2O1 (centres undefined)	TDP43 rescue 35µM, aSyn rescue inconclusive (no result: PTAP TSG101 blk)
CCn1nc(C)c2c(-c3ccccc3)cc(=O)n(C(C)C(=O)NCCc3ccc(Cl)cc3)c21 (centres undefined)	TDP43 rescue 22µM, FUS suppressor inconclusive (no result: aSyn rescue, PTAP TSG101 blk)
